Bioassay records as filed in PubChem BioAssay.
Fam108B inh: counter-screen for RBBP9 inhibitors: inhibitors of mouse Fam108B; recombinant Fam108B, FP-Rh probe fluorescence polarization; inhibition, % at 9.51 µM; 300,000 compounds, 0.33% hits;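 active = inhibition above the screen mean inhibition plus 3 SD, computed separately per campaign, cut at about 18% in these data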;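 also: inhibitors lower polarization as less probe binds the enzyme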
PME-1 inh: blocks human protein phosphatase methylesterase 1. 320,000 compounds, 0.53% hits. inhibition, % at 5.9 µM. recombinant PME-1, FP-Rh probe fluorescence polarization. AID 2130;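 active = inhibition above the campaign mean of all compounds plus 3 SD, cut at about 26% in these data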;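 also: competitive labeling of PME-1 active site by serine hydrolase directed probe; inhibitors block probe labeling so polarization falls and inhibition rises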
LYPLA2 counter: LYPLA2 (human) inhibition in PME1 counter-screen; O95372; recombinant LYPLA2, FP-Rh probe fluorescence polarization; inhibition, % at 5.9 µM; 320,000 compounds, 0.38% hits; AID 2177;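 active = inhibition above the screen-wide mean plus 3 SD, limit set per campaign, cut at about 26% in these data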
PAD4 inh: blocks human protein arginine deiminase 4; recombinant PAD4, RCA probe fluorescence polarization; 330,000 compounds, 0.41% hits; inhibition, % at 6.36 µM; Q9UM07;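 active = percent inhibition above a cutoff equal to the mean of all tested compounds plus 3 SD, cut at about 15% in these data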
Target sequence (Q9UM07 whole entry, looked up): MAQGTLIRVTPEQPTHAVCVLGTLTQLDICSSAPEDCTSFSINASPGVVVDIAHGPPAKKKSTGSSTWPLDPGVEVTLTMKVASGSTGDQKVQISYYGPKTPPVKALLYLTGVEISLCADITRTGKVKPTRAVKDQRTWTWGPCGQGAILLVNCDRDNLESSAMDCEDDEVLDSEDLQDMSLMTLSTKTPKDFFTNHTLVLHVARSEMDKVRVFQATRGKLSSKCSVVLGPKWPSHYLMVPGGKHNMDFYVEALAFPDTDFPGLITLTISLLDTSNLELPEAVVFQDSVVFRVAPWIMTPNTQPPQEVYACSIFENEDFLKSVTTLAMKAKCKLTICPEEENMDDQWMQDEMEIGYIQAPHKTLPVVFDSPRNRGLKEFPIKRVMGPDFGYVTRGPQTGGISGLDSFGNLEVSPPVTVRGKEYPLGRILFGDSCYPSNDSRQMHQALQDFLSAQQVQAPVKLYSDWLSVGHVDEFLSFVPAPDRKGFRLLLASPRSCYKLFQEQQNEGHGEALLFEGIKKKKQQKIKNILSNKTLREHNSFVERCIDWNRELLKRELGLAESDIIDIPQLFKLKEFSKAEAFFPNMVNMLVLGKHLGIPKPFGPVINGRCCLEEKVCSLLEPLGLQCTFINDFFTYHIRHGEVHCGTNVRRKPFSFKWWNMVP
GSTO1 counter: counter-screen for RBBP9 inhibitors: inhibitors of human GSTO1. recombinant GSTO1, activity-based probe fluorescence polarization. 300,000 compounds, 1.1% hits. P78417. inhibition, % at 5.96 µM. AID 1974;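 active = inhibition above the campaign mean inhibition plus 3 SD, cut at about 35% in these data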
LYPLA1 counter: counter-screen for PME1 inhibitors: inhibitors of human LYPLA1; O75608; 320,000 compounds, 0.16% hits; recombinant LYPLA1, FP-Rh probe fluorescence polarization; AID 2174; inhibition, % at 5.9 µM;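 active = inhibition above the mean of all tested compounds plus 3 SD, set per campaign, cut at about 14% in these data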;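 also: inhibitors block serine hydrolase probe labeling of LYPLA1 so polarization falls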
LYPLA1 confirm: LYPLA1 (human) inhibition, confirmation counter-screen | shares compounds with LYPLA1 counter | recombinant LYPLA1, FP-Rh probe fluorescence polarization | inhibition, % at 5.9 µM | 480 compounds, 69% hits | AID 2233;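 active = mean inhibition across replicates above the hit cutoff set in the primary screen, cut at about 15% in these data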;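 also: loss of FP-Rh probe labeling of LYPLA1 seen as lower polarization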
LYPLA2 confirm: LYPLA2 (human) inhibition, confirmation counter-screen; 1,100 compounds, 72% hits; shares compounds with LYPLA2 counter; recombinant LYPLA2, FP-Rh probe fluorescence polarization; inhibition, % at 5.9 µM;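 active = mean inhibition across replicates above the hit cutoff set in the primary screen, cut at about 26% in these data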;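 also: blocked labeling of the enzyme by serine hydrolase FP-Rh probe lowers polarization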
LYPLA2 ABPP: inhibitors of human LYPLA2 | shares compounds with LYPLA2 counter | rhLYPLA2 in mouse brain proteome, gel ABPP FP-Rh | inhibition, % at 20 µM | 150 compounds, 30% hits | AID 652029;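 active = inhibition of LYPLA2 enzyme probe labeling above about 50%, limit read from the data; inactive = inhibition below that limit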;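 also: loss of FP-Rh probe labeling of the LYPLA2 gel band measured as band density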
Hits are given with their value; 0 = inactive; - = no result shown. This is a sample that favours compounds with a hit; in the whole collection about 1.8% have one here.

SMILES | Fam108B inh | PME-1 inh | LYPLA2 counter | PAD4 inh | GSTO1 counter | LYPLA1 counter | LYPLA1 confirm | LYPLA2 confirm | others
COc1ccc(/C(C)=N/NC(=O)c2ccncc2)cc1 | 0 | 0 | 0 | 0 | 0 | 0 | - | -
COC(=O)[C@]1(Cc2ccccc2)N[C@H](CN(C)S(=O)(=O)c2ccc(C(C)(C)C)cc2)[C@@H]2C(=O)N(C)C(=O)[C@@H]21 | - | - | - | 0 | - | - | - | -
CC(=O)c1cccc(NC(=O)COC(=O)CCc2ccc(S(=O)(=O)N3CCOCC3)cc2)c1 | 0 | 0 | 0 | 0 | 0 | 0 | - | -
CC(C)N(C(=O)Cn1cnc2cc([N+](=O)[O-])ccc2c1=O)C(C)C | 0 | 0 | 0 | 0 | 0 | 0 | - | -
N#Cc1c(NC(=S)NC(=O)c2ccccc2)sc2c1CCC2 | 0 | 0 | 0 | 0 | 0 | 0 | - | -
Cc1cc(C(=O)COc2cccc3cccnc23)c(C)n1C | 0 | 0 | 29 | 0 | 0 | 21 | 0 | 0
Clc1ccc(-c2cnnc(-c3ccccn3)n2)cc1 | - | - | - | 0 | - | - | - | -
Cc1noc(NS(=O)(=O)c2ccc(NC(=O)c3oc4ccc(Cl)cc4c3C)cc2)c1C | 0 | 0 | 0 | 0 | 0 | 28.2 | 30.9 | -
COc1ccc(C(=O)NC(=S)Nc2ccc(N3CCN(C(C)=O)CC3)cc2)cc1[N+](=O)[O-] | 0 | 0 | 70 | 0 | 0 | 55 | 63 | 75
Cc1ccc(CN2CCN(/N=C/C=C/c3ccccc3[N+](=O)[O-])CC2)cc1 | 0 | 0 | 71 | 0 | 0 | 33 | 53 | 77
O=C(CCCN1CCC(O)(c2ccc(Br)cc2)CC1)c1ccc(F)cc1 | 0 | 0 | 0 | 0 | 0 | 0 | - | -
COc1cc(C(=O)Oc2cccc(/C=N/NC(=O)c3cccnc3)c2)cc(OC)c1OC | 0 | 0 | 0 | 0 | 0 | 0 | - | -
COc1ccc(CN2CCN(C(=O)Cn3nc(C(=O)O)c4ccccc4c3=O)CC2)cc1F | 0 | 0 | 57 | 0 | 0 | 17 | 15 | 63 | LYPLA2 ABPP=0
CC(=O)c1cccc(CN2CCC(n3nccc3NC(=O)c3ccc4c(c3)OCO4)CC2)c1 | 0 | 0 | 0 | 0 | 0 | 0 | - | -
Cc1ccc(C(=O)NC(=S)N2CCN(c3ccc([N+](=O)[O-])cc3)CC2)cc1 | 0 | 0 | 0 | 0 | 0 | 0 | - | -
O=[N+]([O-])c1ccc(O)c2cccnc12 | 0 | 0 | 0 | 0 | 0 | 0 | - | -
O=[N+]([O-])c1ccc(N2CCC(=NOCc3ccc(Cl)cc3)CC2)cc1 | 0 | 0 | 78 | 0 | 0 | 58 | 70 | 75
CC(=O)N1CCN(c2ccc(NC(=S)NC(=O)c3ccc(C)c([N+](=O)[O-])c3)cc2)CC1 | 0 | 0 | 43 | 0 | 0 | 20 | 32 | 56
COc1ccc(NC(=O)Nc2ccc(C(C)C)cc2)cc1 | 0 | 0 | 0 | 0 | 0 | 0 | - | -
COc1cc(COc2ccc3c(C)c(Cc4ccccc4)c(=O)oc3c2)cc(OC)c1OC | 0 | 0 | 50 | 0 | 0 | 17 | 36 | 57
O=C(O)c1cc(Cl)ccc1-c1ccc(/C=C/c2cc(C(F)(F)F)[nH]c(=O)n2)o1 | 0 | 0 | 31 | 0 | 0 | 18 | 0 | -
CC(C)CNC(=O)c1cccc(NC(=O)c2ccc3c(c2)C(=O)N(C)C3=O)c1 | 0 | 0 | 0 | 0 | 0 | 26 | 27 | -
O=C(NCC(=O)N1CCN(c2cccc(Cl)c2)CC1)c1ccc(Br)o1 | 0 | 0 | 0 | 0 | 0 | 14.2 | 15.8 | -
Cc1ccc(-n2c(O)c(C=Nc3ccccc3-c3n[nH]c(=S)[nH]c3=O)c3ccccc3c2=O)c(C)c1 | 0 | 0 | 0 | 0 | 0 | 15 | 15 | -
O=S(=O)(Nc1ccc(Cl)cn1)c1ccc(Cl)cc1 | 0 | 0 | 0 | 0 | 0 | 0 | - | -
SMILES | Fam108B inh | PME-1 inh | LYPLA2 counter | PAD4 inh | GSTO1 counter | LYPLA1 counter | LYPLA1 confirm | LYPLA2 confirm | others
COc1ccc(CC(C)N2CCN(Cc3ccccc3)CC2)cc1OC (centres undefined) | 0 | 0 | 28 | 0 | 0 | 25 | 0 | 0
COc1ccc(NC(=O)COc2nsnc2N2CCOCC2)cc1 | 0 | 0 | 0 | 0 | 0 | 0 | - | -
O=C(NC(=S)Nc1sc2c(c1C(=O)O)CCCC2)c1ccccc1 | 0 | 0 | 96 | 0 | 0 | 78 | 71 | 87
Cc1noc(C)c1C(=O)N1CCCC(C(=O)c2cccc(C(F)(F)F)c2)C1 (centres undefined) | 0 | 0 | 0 | 0 | 0 | 0 | - | -
OC(COc1ccc(Cl)cc1)CN1CCN(c2cccc(Cl)c2)CC1 (centres undefined) | 0 | 0 | 59 | 0 | 0 | 20 | 27 | 62
CC(CCc1ccccc1)NC(=O)COC(=O)c1cccs1 (centres undefined) | 0 | 0 | 0 | 0 | 0 | 0 | - | -
COc1ccc(-n2cc(-c3ccccc3)c3c(NN4CCOCC4)ncnc32)cc1 | 0 | 0 | 0 | 0 | 0 | 14 | 27 | -
Cc1noc(C)c1COc1cccc(C(=O)N(C)Cc2cccs2)c1 | - | 0 | 0 | 0 | - | 0 | - | -
CC(C)(C)OC(=O)NCCCCCc1nnc(SCc2c(F)cccc2Cl)o1 | 0 | 0 | 40 | 0 | 0 | 25 | 41 | 44
CCOC(=O)C1=C(CS(=O)(=O)c2ccccc2)NC(=O)NC1c1ccc(OC)c(OC)c1 (centres undefined) | 0 | 0 | 0 | 0 | 0 | 0 | - | -
COc1ccc(CCNC(=O)C2CCCN2C(=O)Nc2cccc(OC)c2)cc1 (centres undefined) | 0 | 0 | 0 | 0 | 0 | 0 | - | -
COc1ccc(-n2nc(C(=O)NCC(=O)N3CCN(c4cccc(Cl)c4)CC3)c3ccccc3c2=O)c(OC)c1 | 0 | 0 | 83 | 0 | 0 | 49 | 49 | 68
Cc1ccc(C)c(C(=O)CCC(=O)N2CCN(c3cccc(C(F)(F)F)c3)CC2)c1 | - | 0 | 57 | 0 | - | 37 | 44 | 64
CCN1CCN(c2ccc(S(=O)(=O)N3CCOCC3)cc2NC(=O)C(C)Oc2ccc(F)cc2)CC1 (centres undefined) | - | 0 | 0 | 0 | - | 0 | - | -
Cc1ccc(S(=O)(=O)/N=C(\c2ccc(Cl)cc2)N2CCOCC2)cc1 | 0 | 0 | 0 | 0 | 0 | 0 | - | -
COc1ccc(C(=O)NC(=S)Nc2cccc(NC(=O)c3ccco3)c2)cc1[N+](=O)[O-] | 0 | 0 | 48 | 0 | 0 | 37 | 0 | 0
COc1ccc(CCN2C(=O)CC(Cc3ccccc3)C2=O)cc1OC (centres undefined) | 0 | 0 | 0 | 0 | 0 | 0 | - | -
O=[N+]([O-])c1cccc(OCCCN2CCC(Cc3ccccc3)CC2)c1 | 0 | 0 | 32.0 | 0 | 0 | 15.8 | 19.5 | -
N#Cc1ccc(C(=O)OCC(=O)Nc2cccnc2Cl)cc1 | - | 0 | 0 | 0 | - | 0 | - | -
